Data taken from PubChem BioAssay (NCI).
This is part of a sample that, as a whole, favours compounds with a hit. Of some 83,000 tested, about 20% had one in any assay.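 How to read the values: 0–100, growth inhibition (40 = 60% inhibited); 0, no net growth; -100 to 0, cell death (-40 = 40% of starting cells died; -100 = all dead).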 Activity calls are given as the source filed them. How the source made its calls: active means growth percent below 10; inactive means the rest.

What follows are molecules tested on HS 578T breast (assay: NCI-60 one-dose screen, 48 h (100 = growth as untreated, 0 = no growth, -100 = all killed)). Settings: 10 µM unless noted.

| Compound | growth |
| --- | --- |
| O=C(CCN1CCCC1)c1ccc([N+](=O)[O-])cc1 | 112% (inactive) |
| CNCCOc1nc2c3cnccc3cc(-c3cc(OC)c(OC)c(OC)c3)c2c2ccncc12 | -25.7% (active) |
| Nc1c(S(=O)(=O)O)cc2c3c(cccc13)C(=O)OC2=O | 99.2% (inactive) |
| Oc1ccc(C(c2ccc(O)cc2)c2ccc(Br)cn2)cc1 | -35.6% (active) |
| CCCCOc1ccc(/C=N/Nc2cc(C)nc3ccc(Br)cc23)cc1 | 86.8% (inactive) |
| CC1(C)NCCC[C@]2(C)[C@H]3CC(=O)[C@H]4[C@@H]5C[C@](C)(CO)CC[C@]5(C)CC[C@@]4(C)[C@]3(C)CC[C@@H]12 | 99.4% (inactive) |
| N#Cc1cc(-c2nc3ccccc3s2)c(=O)n(NS(=O)(=O)c2ccccc2)c1N | 101% (inactive) |
| O=S(=O)(NCCNc1nccc(-c2c(-c3cccc(O)c3)nc3occn23)n1)c1cccc(F)c1 | 101% (inactive) |
| c1ccc2c(-c3c[nH]c4ccccc34)c3c(cc2c1)[nH]c1ccccc13 | 84.1% (inactive) |
| O=C(/C=C(/C=C/c1csc2ccccc12)OB(F)F)/C=C/c1csc2ccccc12 | 3.47% (active) |
| Cc1ccc(-c2csc(NC(=O)CSc3nc(-c4ccccc4)cc(=O)[nH]3)n2)cc1 | 90.6% (inactive) |
| CCCC/C=N/NC(=S)NCc1ccccc1 | 95% (inactive) |
| COc1ccc2nc(-c3ccc(-c4noc(-c5cc(OC)c(OC)c(OC)c5)n4)cc3)[nH]c2c1 | 72.6% (inactive) |
| Fc1ccc(-c2cn3c(nc4ccccc43)c(-c3ccccc3)n2)cc1 | 76.7% (inactive) |
| CCNC(=O)Oc1ccc(/C(=C(\C)c2ccccc2)c2ccc(OCCN3CCCCC3)cc2)cc1 | 57.5% (inactive) |
| CCCCOc1ccc(/C(C)=N/Nc2cc(C)nc3ccc(Br)cc23)cc1 | 96.6% (inactive) |
| N#Cc1cccc(-c2ccc3c(c2)NC(=O)/C3=C\c2ccc[nH]2)c1 | 92.1% (inactive) |
| O=C(NNc1nc2c(F)cccc2n2cccc12)c1cnccn1 | 77.3% (inactive) |
| CN(C)CCC(=O)c1ccc([N+](=O)[O-])cc1 | 107% (inactive) |

What follows are molecules tested on NCI/ADR-RES ovarian in the same assay as above. Settings: 10 µM unless noted.

| Compound | growth |
| --- | --- |
| CC(C)(C)c1cc(C=O)cc(C(C)(C)C)c1O | 98.8% (inactive) |
| COc1ccc(OC)c(CCn2cncc2-c2c[nH]c3ccccc23)c1 | 71.1% (inactive) |
| COCCCN1CC(O)=C(c2nc(-c3ccc(C)cc3)cs2)C1=N | 106% (inactive) |
| O=C(CCN1CCCC1)Nc1ccc2c(Nc3ccc(Br)cc3)c3ccccc3nc2c1 | 20.3% (inactive) |
| O=C(Cn1c[n+](CC(=O)c2ccc(-c3ccccc3)cc2)c2ccccc21)Nc1cccc2cccnc12 | 96.7% (inactive) |
| CCN1Cc2nc3sc(C)c(C)c3c(=O)n2C=C1C | 30.9% (inactive) |
| Cc1ccc(-n2c3c(c(-c4ccccc4)c2-c2ccccc2)C2=NCCN2C=N3)cc1 | 100% (inactive) |
| CCCCC[n+]1ccc(SCC(=O)N(C)c2ccc(Oc3ccccc3)cc2)c2ccccc21 | 104% (inactive) |
| Cn1ccc2c1CC1CN(Cc3ccco3)C(=O)C1C2C(=O)O (configuration not stated) | 99% (inactive) |
| O=C(NO)c1ccc(-n2nc(-c3ccccc3)c3ccccc32)cc1 | 22.7% (inactive) |
| COc1ccc(CC(C)=C(c2ccc(OCCN3CCCCCC3)cc2)c2ccc(OCCN3CCCCCC3)cc2)cc1 | -90.3% (active) |
| Nc1n[nH]c2cccc(C#Cc3cccc(C(=O)Nc4cccc(C(F)(F)F)c4)c3)c12 | 80.6% (inactive) |
| Cc1ccc(C(=O)/C(=C/c2ccc([N+](=O)[O-])cc2)SCc2ccc(Cl)cc2)cc1 | 72% (inactive) |
| O=C(O)c1ccc2c(c1)C(=O)N(Cc1ccccc1)C2=O | 98% (inactive) |
| O=C1Nc2cc(-c3cccc(O)c3)ccc2/C1=C/c1ccc[nH]1 | 23.8% (inactive) |
| O=Cc1ccc(-c2cn3ccnc3c(-c3ccc4ncn(Cc5ccccc5)c4c3)n2)cc1 | 62.6% (inactive) |
| CCc1ccc(CNc2ccc(N3CCOCC3)c(C(=O)O)c2)cc1 | 98.6% (inactive) |

| Compound | growth |
| --- | --- |
| O=C(CCN1CCCC1)c1ccc([N+](=O)[O-])cc1 | 100% (inactive) |
| CNCCOc1nc2c3cnccc3cc(-c3cc(OC)c(OC)c(OC)c3)c2c2ccncc12 | -27.9% (active) |
| Nc1c(S(=O)(=O)O)cc2c3c(cccc13)C(=O)OC2=O | 93.8% (inactive) |
| Oc1ccc(C(c2ccc(O)cc2)c2ccc(Br)cn2)cc1 | -38.7% (active) |
| CCCCOc1ccc(/C=N/Nc2cc(C)nc3ccc(Br)cc23)cc1 | 83.8% (inactive) |
| N#Cc1cc(-c2nc3ccccc3s2)c(=O)n(NS(=O)(=O)c2ccccc2)c1N | 105% (inactive) |
| O=S(=O)(NCCNc1nccc(-c2c(-c3cccc(O)c3)nc3occn23)n1)c1cccc(F)c1 | 107% (inactive) |
| c1ccc2c(-c3c[nH]c4ccccc34)c3c(cc2c1)[nH]c1ccccc13 | 56.6% (inactive) |
| O=C(/C=C(/C=C/c1csc2ccccc12)OB(F)F)/C=C/c1csc2ccccc12 | 18.3% (inactive) |
| CCCC/C=N/NC(=S)NCc1ccccc1 | 104% (inactive) |
| COc1ccc2nc(-c3ccc(-c4noc(-c5cc(OC)c(OC)c(OC)c5)n4)cc3)[nH]c2c1 | 45.3% (inactive) |
| Fc1ccc(-c2cn3c(nc4ccccc43)c(-c3ccccc3)n2)cc1 | 89.3% (inactive) |
| CCNC(=O)Oc1ccc(/C(=C(\C)c2ccccc2)c2ccc(OCCN3CCCCC3)cc2)cc1 | 66.8% (inactive) |
| N#Cc1cccc(-c2ccc3c(c2)NC(=O)/C3=C\c2ccc[nH]2)c1 | 76.1% (inactive) |
| O=C(NNc1nc2c(F)cccc2n2cccc12)c1cnccn1 | 3.12% (active) |
| CN(C)CCC(=O)c1ccc([N+](=O)[O-])cc1 | 107% (inactive) |
